Screens deposited in PubChem BioAssay by several laboratories.
EWS-Fli inh – blocks EWS/Fli oncoprotein-driven transcription; A673 NR0B1-luciferase reporter, viability-normalised; AID 651661; 350,000 tested, 0.67% active; inhibition, % at 12.6 µM;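 active means mean inhibition of at least 50% after viability correction, with every replicate also passing that limit; inconclusive means mean reaches 50% but only one of two replicates passes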;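 further: firefly luciferase signal divided by Alamar Blue viability fluorescence both relative to DMSO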
TROY NFkB inh – inhibitors of TROY-dependent NF-kB signaling; Q293 LMP1-TROYcd NF-kB luciferase reporter, 4 h; inhibition, % at 10 µM; 360,000 tested, 0.98% active; AID 1347056;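 active means compounds whose plate-normalised and pattern-corrected inhibition of the luciferase reporter signal at the single screening dose is 50% or more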
EBV LMP1 NFkB – reduces LMP1-driven NF-kappaB luciferase signal; LMP1-induced NF-kappaB luciferase reporter cells, luminescence; inhibition, % at 12.5 µM; 350,000 tested, 0.69% active; AID 504558; in the data active means inhibition above about 41%; inconclusive means no clear call, values can overlap the other calls;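 further: 0% = neutral control wells and 100% = reference inhibitor control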
LGR2 inh – blocks bursicon-induced cAMP signaling via Drosophila LGR2. HEK293 LGR2, CRE-luciferase, bursicon-stimulated, 4 h. inhibition, % at 9.99 µM. 380,000 tested, 0.35% active. AID 720647;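 active means drop in luminescence signal, shown as inhibition above about 50% in the replicate tests, limit read from the data, passing the limit was not always enough; inconclusive means probably only some replicates passing the limit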;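 further: agonist challenge used bursicon conditioned medium at about half maximal strength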
TWEAK-Fn14 inh – inhibitors of TWEAK-Fn14 interaction signaling | TWEAK-stimulated Fn14 reporter cells, luciferase luminescence, 8 h | inhibition, % at 10 µM | 360,000 tested, 2% active; in the data active means inhibition above about 50%
* hit, by the source's call; ? = inconclusive; . = no result shown. A selection: hits, their analogues and other compounds. The true share with any hit is near 2.5%.

SMILES	EWS-Fli inh	TROY NFkB inh	EBV LMP1 NFkB	LGR2 inh	TWEAK-Fn14 inh
CSc1nc(N)nc2c1ncn2CC(=O)NCc1ccccc1	-6.5	20.6	87.5*	-0.9	24.0
Cc1c(Cl)cccc1NC(=O)Nc1c(C)n(C)n(-c2ccccc2)c1=O	2.0	-5.2	-7.2	-2.8	-19.0
COc1ccc(-n2cccc2C=O)cc1OC	.	-16.2	6.7	.	-0.9
O=C(NCc1ccco1)C1CC(=O)N(c2cccc(Cl)c2)C1 (stereo not given)	-3.4	-11.4	65.3*	7.0	8.4
CCC(=O)NC1=C(Nc2ccc(N)cc2)C(=O)c2ccccc2C1=O	-73.4	33.0	-10.7	-4.0	51.6*
Cc1nc2nc(C)n(CCN3CCOCC3)c(=O)c2c(-c2cccc([N+](=O)[O-])c2)c1C(=O)CCCCCCCCCCN1CCC(c2ccccc2)(c2ccccc2)CC1	?	48.7	1.4	33.2	95.6*
CC(=O)Nc1sc(C)c(C)c1C(=O)OCC(=O)N(CC(C)C)c1c(N)n(Cc2ccccc2)c(=O)[nH]c1=O	62.7*	3.4	-249.0	11.5	11.6
C[C@@H]1CN([C@H](C)CO)C(=O)Cc2cc(NC(=O)Nc3ccc(F)cc3)ccc2O[C@H]1CN(C)S(=O)(=O)c1ccc(Cl)cc1	-5.6	.	.	-13.2	.
CSC1SCC2C(=O)N(C)C(C(C)C)C(=O)OCC(NC(=O)c3cnc4ccccc4n3)C(=O)NC(C)C(=O)N(C)C1C(=O)N(C)C(C(C)C)C(=O)OCC(NC(=O)c1cnc3ccccc3n1)C(=O)NC(C)C(=O)N2C (stereo not given)	16.2	65.2*	85.0*	99.3*	91.5*
CNC(=O)CCc1nc(-c2ccc(C(C)(C)C)cc2)no1	.	-19.0	-1.9	-53.3	-1.3
O=C(Nc1nc(-c2ccc(S(=O)(=O)N3CCCC3)cc2)cs1)C1COc2ccccc2O1 (stereo not given)	.	36.7	6.2	.	60.8*
COc1cccc(CNc2nc3cc(-c4ccccc4)sc3c(=O)n2C)c1OC	10.9	28.9	.	-12.3	63.2*
O=C(Cc1ccccc1[N+](=O)[O-])NC1CC1	2.5	10.5	-6.6	13.2	5.3
O=C(CCNS(=O)(=O)c1ccccc1)OCc1nnc(-c2ccccc2)o1	-23.7	60.9*	-6.1	-11.6	0.6
COc1ccccc1-c1cn(CC[C@H]2CC[C@@H](NC(=O)C3CCCC3)[C@H](CO)O2)nn1	-0.6	.	.	-7.2	.
Cc1ccc2[nH]c3c(NCc4ccco4)ncnc3c2c1	.	-21.3	4.3	.	44.3
Cc1ccc(-c2cc(=O)c3cc(C)ccc3[nH]2)cc1	59.1*	15.9	23.7	52.6*	66.6*
CC(C)(C)c1cc(C(=O)NNC(=O)Nc2ccccc2)n(Cc2ccccc2)n1	8.3	5.9	5.7	4.8	2.9
CN(C)C(=O)C[C@@H]1CC[C@@H]2[C@@H](COc3ccc(NC(=O)C4CCCC4)cc3C(=O)N2C)O1	1.0	.	.	-0.2	.
COc1ccccc1/C=C/C=N/n1c(C2CCCCC2)n[nH]c1=S	12.2	68.9*	10.9	5.4	33.7
Cc1ccc(C)c(OCC(=O)O/N=C(\N)c2ccccn2)c1	.	-62.6	-45.5	.	-21.5
Fc1ccc(N/N=C/c2ccc(N3CCOCC3)cc2)c(F)c1	-101.4	69.7*	-39.3	-6.9	45.3
CCOC(=O)NC(=O)/C(C#N)=N\Nc1cccc(Cl)c1	-10.6	55.7*	2.8	1.6	-0.8
C[C@@H]1CN([C@@H](C)CO)S(=O)(=O)c2ccc(C#CC3CC3)cc2O[C@@H]1CN(C)Cc1cncnc1	-3.6	.	.	1.3	.
CC1=NN(c2nc(-c3ccc(C)cc3)cs2)C(=O)C1N=Nc1ccc2ccccc2c1 (stereo not given)	.	-10.5	-11.9	.	25.0
SMILES	EWS-Fli inh	TROY NFkB inh	EBV LMP1 NFkB	LGR2 inh	TWEAK-Fn14 inh
CC(=O)c1ccc(Nc2c3c(nc4ccccc24)CCCC3)cc1	71.1*	15.3	2.9	8.1	0.4
Cc1noc(C)c1CSCC(=O)Nc1nc(-c2ccc(F)c(F)c2)cs1	10.9	71.6*	25.8	0.8	76.8*
Cc1ccc(S(=O)(=O)N(C)C[C@@H]2Oc3ccc(NS(=O)(=O)c4cn(C)cn4)cc3CC(=O)N([C@@H](C)CO)C[C@@H]2C)cc1	-2.4	.	.	0.9	.
C[C@@H]1CCCCO[C@@H](CN(C)C(=O)c2ccncc2)[C@@H](C)CN([C@@H](C)CO)C(=O)c2cc(NC(=O)C3CCCCC3)ccc2O1	-5.2	.	.	-4.5	.
CCc1ccc(NC(=O)c2nc(S(=O)(=O)Cc3ccccc3)ncc2Cl)cc1	.	78.8*	23.1	3.3	85.9*
CN1C[C@@H](O)COC[C@H]2O[C@H](CC(=O)N3CCN(c4ccccc4)CC3)CC[C@@H]21	0.4	.	.	-0.6	.
COC(=O)c1c(-c2ccc(C)cc2)csc1NC(=O)Cc1ccc(OC)c(OC)c1	.	42.1	6.3	6.6	57.0*
C=C1C(=O)CC2=C1[C@](Cc1ccc(F)cc1)(C(=O)OC)N(C(=O)c1ccccc1)C2	11.0	-10.3	.	3.9	16.1
COc1cc(NC(=O)COc2ccc(Cl)cc2)ccc1-c1cc2ccccc2oc1=O	12.4	27.9	-6.8	7.0	59.2*
C[C@@H]1CN([C@H](C)CO)C(=O)c2cc(C#CC3CCCCC3)cnc2O[C@H]1CN(C)C	9.4	.	.	-10.2	.
Cc1cccc(NC(=O)CNC(=O)Cn2ncc(Cl)c(Cl)c2=O)c1C	.	10.3	-57.4	.	100.3*
COc1ccc(C(NC(=O)c2cc(OC)ccc2OC)c2ccccc2)cc1 (stereo not given)	29.3	8.0	-3.5	-2.0	45.7
CC(C)[N+](C)(CCOC(=O)C1c2ccccc2Oc2ccccc21)C(C)C	3.5	4.8	80.9*	-5.5	0.2
COc1ccc(-c2n(CC(=O)OC3CC(C)CCC3C(C)C)c3ccccc3[n+]2C)cc1 (stereo not given)	2.8	47.8	22.8	14.2	79.6*
COc1cc2c(c(OC)c1OC)-c1ccc(OC)c(=O)cc1C(N)CC2 (stereo not given)	56.0*	19.4	-1.8	2.1	63.6*
O=C(NC12CC3CC(CC(C3)C1)C2)c1ccc(-c2cccc(Cl)c2)o1	.	72.6*	-68.1	-32.7	68.1*
COc1ccccc1C#Cc1ccc([C@@H]2[C@@H](C#N)N(C(=O)C3CCCCC3)[C@@H]2CO)cc1	0.7	.	.	15.7	.
COc1ccc(/C=C2\SC(=O)N(CCNC(=O)Cn3[nH]c(=O)c4ccccc4c3=O)C2=O)cc1	-1.0	35.3	3.7	-19.5	51.0*
Cc1cccc2sc(NC(=O)C3CCN(S(=O)(=O)c4cc([N+](=O)[O-])ccc4Cl)CC3)nc12	11.4	6.4	7.9	-2.1	53.7*
O=c1cc(-c2ccccc2Cl)oc2c([N+](=O)[O-])c(O)cc(O)c12	-12.7	51.5*	17.0	69.8*	96.2*
COc1cccc(-c2cnc3c(c2)C(=O)N([C@@H](C)CO)C[C@@H](C)[C@H](CN(C)Cc2ccc(C(=O)O)cc2)O3)c1	-7.9	.	.	0.0	.
C[C@@H]1CN([C@@H](C)CO)C(=O)c2ccccc2-c2ccccc2CO[C@@H]1CN(C)S(=O)(=O)c1ccccc1	-4.4	.	.	-2.6	.
OCC(CCc1c[nH]c2ccccc12)c1c[nH]c2ccccc12 (stereo not given)	-3.6	.	.	1.4	.
COC(=O)C(=Cc1ccc(OCc2ccc([N+](=O)[O-])cc2)c(OC)c1)C(=O)OC	.	57.4*	13.0	.	90.8*
COc1ccc2nc(C)cc(SCC(=O)Nc3c(C)cccc3C)c2c1	74.4*	4.4	5.2	12.8	3.7
CC1CCC(C(C)C)C(OC(=O)CSc2nccc(=O)[nH]2)C1 (stereo not given)	.	1.6	-8.5	.	1.4
C[C@H]1CN([C@@H](C)CO)C(=O)c2cccc(NC(=O)Nc3ccc4c(c3)OCO4)c2O[C@H]1CN(C)C(=O)NC1CCCCC1	-10.5	.	.	-22.7	.
